An excerpt weighted towards active compounds, which were near 3.3% of everything screened.
Bead autofluor: flagged as autofluorescent in microsphere protease counterscreen | compound autofluorescence counterscreen, microsphere flow cytometry; active compounds read high | fluorescence intensity (no concentration beside the values) | actives 3.1% (n = 360,000) | AID 624483; in the data active = fluorescence intensity above about 16000; inconclusive = no clear call, values can overlap the other calls
Anthrax LF inh2: blocks Bacillus anthracis lethal factor protease; actives 0.12% (n = 360,000); multiplex microsphere protease cleavage assay, LF; inhibition, % at 10 µM; P15917; AID 588501; note: plate controls were buffer without enzyme for full effect and enzyme alone for no effect
BoNT A protease: blocks Botulinum neurotoxin A light chain protease; multiplex microsphere protease substrate cleavage, flow cytometry; inhibition, % at 10 µM; AID 588499; actives 0.17% (n = 360,000); note: plate controls were buffer without enzyme for full effect and enzyme alone for no effect
BoNT F protease: blocks Botulinum neurotoxin F light chain protease; Multiplex microsphere protease cleavage assay, flow cytometry; inhibition, % at 10 µM; actives 0.22% (n = 360,000); AID 588497; in the data active = inhibition above about 35%, passing the limit was not always enough; inconclusive = no clear call, values can overlap the other calls; note: plate controls were buffer without enzyme for full effect and enzyme alone for no effect
MazF activator: increases E. coli MazEF RNase cleavage of RNA; P0AE70; actives 0.32% (n = 350,000); activation, % at 20 µM; FAM/BHQ RNA-DNA oligo cleavage fluorescence, 5 h; in the data active = activation above about 50%
Target sequence (P0AE70 whole entry, looked up): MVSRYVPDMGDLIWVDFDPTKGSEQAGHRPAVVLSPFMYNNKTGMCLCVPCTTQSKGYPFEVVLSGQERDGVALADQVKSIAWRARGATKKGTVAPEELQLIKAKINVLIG
SSB-PriA inh: K. pneumoniae PriA-SSBct interaction inhibition | inhibition, % at 33 µM | AlphaScreen SSBct-PriA binding, biotinylated peptide | actives 0.6% (n = 430,000); in the data active = inhibition mostly above about 37%, no sharp cut-off; inactive = mostly below about 20%;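 note: plate controls were negative control peptide for no effect and reference peptide for full effect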
* = called active by the depositor; ! = a repeat was not active. Cut-off read from the data, not from the text of the source, unless noted: active = inhibition above about 30%; inconclusive = no clear call, values can overlap the other calls; inactive = below that.

For Cc1cccc(N2CCN(S(=O)(=O)c3cccc4nonc34)CC2)c1C the results were Bead autofluor 2719, Anthrax LF inh2 0, BoNT A protease 0, BoNT F protease -2, MazF activator -1 and SSB-PriA inh 39*.
O=C(CN1CCCCCC1)N1c2ccccc2C=Cc2ccccc21 was read as Bead autofluor 19591*, Anthrax LF inh2 1, BoNT A protease inconclusive, BoNT F protease 2, MazF activator -6 and SSB-PriA inh -20.
CCCCn1c(O)c(N=Nc2ccccc2O)c2ccccc21 was read as Bead autofluor 4608, Anthrax LF inh2 3, BoNT A protease 0, BoNT F protease -6, MazF activator 101* and SSB-PriA inh 13.
For CN1CCN(S(=O)(=O)c2cccc(C(=O)Nc3nc(-c4ccccc4)cs3)c2)CC1 the results were Bead autofluor 23294*, Anthrax LF inh2 -10, BoNT A protease -1, BoNT F protease -2, MazF activator -2 and SSB-PriA inh 7.
O=C(CCS(=O)(=O)c1ccccc1)N1CCCC(Cc2nc(-c3cnccn3)no2)C1 (configuration not stated) was read as SSB-PriA inh -9.
`Cc1cc2cc(C=O)c(Cl)nc2cc1C` gave Bead autofluor 17857*, Anthrax LF inh2 -3, BoNT A protease -3, BoNT F protease -7, MazF activator 3 and SSB-PriA inh 4.
COc1ccccc1-c1nc(SCC(=O)N2CCC(C)CC2)c2c(=O)n(C)c(=O)n(C)c2n1 was read as SSB-PriA inh -7.
Screening CCSc1nnc(-c2ccc(S(=O)(=O)NCc3cccs3)cc2)o1 returned Bead autofluor 20964*, Anthrax LF inh2 -2, BoNT A protease -1, BoNT F protease -4, MazF activator -7 and SSB-PriA inh -19.
For C/C(=N\NC(N)=S)c1ccc(O)c(O)c1O the results were SSB-PriA inh 14.
For COc1ccc(C=NN(C)C2=NCCN2)c(OC)c1OC the results were SSB-PriA inh -6.
Screening COCCn1c(NS(=O)(=O)c2ccc(C)cc2)c(S(=O)(=O)c2ccc(C)cc2)c2nc3ccccc3nc21 returned SSB-PriA inh 63*.
Screening COCCNC(=O)NC1(C(F)(F)F)Oc2ccc(Cl)cc2O1 (configuration not stated) returned Bead autofluor 10005, Anthrax LF inh2 9, BoNT A protease 0, BoNT F protease 0, MazF activator 2 and SSB-PriA inh -8.
Cc1cc(C)c2[nH]c(=O)c(CN(CC3CCCO3)S(=O)(=O)c3ccc4c(c3)OCCO4)cc2c1 (configuration not stated) was read as Bead autofluor 21471*, Anthrax LF inh2 -7, BoNT A protease 7, BoNT F protease 7, MazF activator -2 and SSB-PriA inh 3.
`COc1ccc(CCN(Cc2cc3cccc(C)c3[nH]c2=O)C(=O)NC2CCCCC2)cc1OC` gave Bead autofluor 23128*, Anthrax LF inh2 1, BoNT A protease 0, BoNT F protease -1, MazF activator 5 and SSB-PriA inh 0.
Cc1cc(C)c(NN=c2c(=O)c3ccccc3c2=O)c(C)c1 was read as Bead autofluor 16485*, Anthrax LF inh2 -3, BoNT A protease -1, BoNT F protease -1, MazF activator 10 and SSB-PriA inh 10.
`CCOC(=O)C1=C(C)NC2=C(C(=O)c3ccccc32)C1c1ccc(O)cc1` (configuration not stated) gave Bead autofluor 2140, Anthrax LF inh2 -2, BoNT A protease -1, BoNT F protease -2, MazF activator 3 and SSB-PriA inh 52*.
For CCCCCOc1ccc(C(=O)Nc2c(C(=O)OCC)sc3ccccc23)cc1 the results were SSB-PriA inh -13.
`O=C(CSc1nnc(-c2ccco2)o1)c1ccc(F)c(F)c1` gave Bead autofluor 21701*, Anthrax LF inh2 1, BoNT A protease -2, BoNT F protease 1, MazF activator 15 and SSB-PriA inh -18.
COc1ccc(OC)c(C2=Nn3c(nnc3-c3ccco3)SC2)c1 was read as Bead autofluor 15918, Anthrax LF inh2 1, BoNT A protease 2, BoNT F protease 2, MazF activator 0 and SSB-PriA inh -14.
O=C(COc1ccc(Cl)cc1Cl)N1CCN(Cc2nc(-c3ccco3)cs2)CC1 was read as SSB-PriA inh 35*!.
For Cn1nnnc1SCC(=O)Nc1ccccc1Br the results were Bead autofluor 6161, Anthrax LF inh2 0, BoNT A protease -1, BoNT F protease -1, MazF activator 1 and SSB-PriA inh 8.
Screening Oc1ccc2ccccc2c1/C=N/n1cnnc1 returned Bead autofluor 22040*, Anthrax LF inh2 -2, BoNT A protease 2, BoNT F protease 2 and MazF activator 3.
`COc1ccc(C(O)=C2C(=O)C(=O)N(c3ncccn3)C2c2ccc(OC)cc2)cc1` (configuration not stated) gave SSB-PriA inh -12.
Screening O=C(Nc1cc(N2CCCCC2)ncn1)c1ccc2ncsc2c1 returned SSB-PriA inh -6.
`Cc1ncc(CC(=O)n2cc(C(=O)c3cc(F)ccc3O)cn2)s1` gave Bead autofluor 24032*, Anthrax LF inh2 0, BoNT A protease inconclusive, BoNT F protease -2, MazF activator -8 and SSB-PriA inh -16.
`COc1ccc(OC)c(-c2cc(C(=O)NCC3(OC)Cc4ccccc4C3)n(C)n2)c1` gave SSB-PriA inh 10.
`Cn1c(SCC(=O)N2CCN(c3ccccc3)CC2)nnc1-c1ccncc1` gave Bead autofluor 3570, Anthrax LF inh2 5, BoNT A protease 0, BoNT F protease 6, MazF activator 10 and SSB-PriA inh -9.
For Cc1cc(C(=O)Nc2cnn(CC3CCOCC3)c2)c(C)o1 the results were SSB-PriA inh -11.
CC(=NCCC1=CCCCC1)c1c(O)n(C)c(=O)n(C)c1=O was read as Bead autofluor 23048*, Anthrax LF inh2 1, BoNT A protease 0, BoNT F protease 0, MazF activator -4 and SSB-PriA inh -5.

From PubChem BioAssay
